The source of these data is PubChem BioAssay (Tox21).

Results filed as inconclusive are left out. Activity calls are given as the source filed them. Calls come from the whole dose curve; as a rule, active = well fitted cell-killing curve with a large enough effect in the repeat runs; inconclusive = weak or mixed curves; inactive = flat fitted curve, though single readings scatter.

This experiment in a line: qHTS RealTime-Glo MT Cell Viability Assay in HepG2 cells - 8 hour (AID 1224873). Note: nearly all actives have a fitted effect of over 55% in size. The following applies: RealTime-Glo luminescence; series mostly up to 76.8 µM. From the text:
National Center for Advancing Translational Sciences [NCATS]
NIH Chemical Genomics Center [NCGC]
U.S. Environmental Protection Agency [EPA]
National Institutes of Environmental Health Sciences [NIEHS]
National Toxicology Program [NTP]
U.S. Food and Drug Administration [FDA]
Measure of cell viability is critical in the cell-base assay. Analysis of cell viability is necessary for the characterization of cell responses to cytotoxic drugs and environmental stress. A RealTime-Glo MT Cell Viability Assay to monitor cell viability in real time of continues cell culture during 40 hours of compound treatment was used to screen Tox21 10K library compounds in HepG2 cells. The RealTime-Glo MT Cell Viability Assay is a nonlytic, homogeneous, bioluminescent method to measure cell viability in real time using a simple, plate-based method. The assay involves adding NanoLuc luciferase and a cell-permeant prosubstrate to cells in culture. Viable cells reduce the proprietary prosubstrate to generate a substrate for NanoLuc luciferase. This substrate diffuses from cells into the surrounding culture medium, where it is rapidly used by the NanoLuc Enzyme to produce a luminescent signal. The signal correlates with the number of viable cells, making the assay well suited for cytotoxicity studies.
Tox21 Assay Protocol Summary:
The mixture of HepG2 cell suspension and reagents were dispensed at 600cells/6 ul/well in 1536-well tissue culture treated black solid bottom plates using a Multidrop dispenser. After the assay plates were incubated at a 37 C/5% CO2 incubator for 5 hours, 23 nL of compounds dissolved in DMSO, positive and negative controls was transferred to the assay plate by a pintool work station. The plates were incubated at 37 C for 40 hours. The luminescence intensity were measured at 0h, 8h, 16h, 24h, 32h and 40h time points using ViewLux plate reader during compound treatment.
For orientation: qHTS replaces the single test concentration by a dilution series.
Consider `CC(C)=CCC[C@](C)(O)[C@@H]1CC=C(C)CC1`, for which the result was inactive. For the compound `CCN(CC)CCNC(=O)COc1ccc(Cl)cc1`, the call was inactive. Consider `Cn1cnc2c(F)c(Nc3ccc(Br)cc3Cl)c(C(=O)NOCCO)cc21`, for which the compound was called inactive. As for `CCC(=O)c1ccc2c(c1)N(CCCN(C)C)c1ccccc1S2`, the call was inactive.

For `CCCC(CCC)(C(=O)OCC)C(=O)OCC`, the compound was called inactive.

Consider `Cc1cc(NS(=O)(=O)c2ccc(N)cc2)nc(C)n1`, for which the compound was called inactive. Take `CCCOc1ccc2c(c1)CC[C@@H]1[C@@H]2CC[C@]2(C)C(OC)CC[C@@H]12` (stereo not given in full): the call was inactive. The result for `Cc1cc2c(s1)Nc1ccccc1N=C2N1CCN(C)CC1` reads “inactive”; that for `Cc1nc(N)nc(N)c1-c1ccc(Cl)c(Cl)c1`, “inactive”.

As for `CC(C)(C)C1CCCCC1=O` (stereo not given), the compound was called inactive. The result for `COC(=O)/C=C(/C)N` reads “inactive”; that for `COc1cc2c(cc1N)oc1ccccc12`, “inactive”. With `CC1(O)CSC(C)(O)CS1` (stereo not given), the call was inactive. Next, `O=C(O[C@@H](C(=O)O)[C@@H](OC(=O)c1ccccc1)C(=O)O)c1ccccc1`: “inactive”; `CC(C)NC[C@@H](O)COc1cccc2ccccc12`: “inactive”.

Take `CC(=O)OC(C)OC(C)=O`: the outcome was inactive. In the case of `OC[C@H]1O[C@@H](O[C@H]2[C@H](O)[C@@H](O)[C@H](O)O[C@@H]2CO)[C@H](O)[C@@H](O)[C@H]1O`, the compound was called inactive.

Consider `CC(C)C[C@H](NC(=O)OCC1c2ccccc2-c2ccccc21)C(=O)O`, for which the outcome was inactive.

For the compound `COc1ccc(Nc2ccc(OC)cc2)cc1`, the call was inactive.

Take `CCCCNc1cc(C(=O)O)cc(S(N)(=O)=O)c1Oc1ccccc1`: the result was inactive.

Turning to `CCCCC(CC)COC(=O)COc1cc(Cl)c(Cl)cc1Cl` (stereo not given), the call was inactive. Next, `Nc1cccc(S(=O)(=O)O)c1`: “inactive”; `Clc1cccc(-c2cc(Cl)cc(Cl)c2)c1`: “inactive”. The result for `CCCCC1CCC(=O)O1` (stereo not given) reads “inactive”; that for `O=[N+]([O-])c1nccn1CO[C@@H](CO)[C@H](O)CO`, “inactive”; that for `CCC(=O)O[C@]1(C(=O)SCF)[C@H](C)C[C@H]2[C@@H]3C[C@H](F)C4=CC(=O)C=C[C@]4(C)[C@@]3(F)[C@@H](O)C[C@@]21C`, “inactive”. Next, `NC(=O)NS(=O)(=O)c1ccc(Cl)cc1`: “inactive”; `CCN1CC(CCN2CCOCC2)C(c2ccccc2)(c2ccccc2)C1=O` (stereo not given): “inactive”.

As for `Cc1c(N)cccc1N`, the call was inactive.

On to `CC(C)C1=CC2=CC[C@@H]3[C@](C)(CCC[C@@]3(C)C(=O)O)[C@H]2CC1`, for which the compound was called inactive.

Consider `C=CCCCCCCCCO`, for which the compound was called inactive. In the case of `CCOC(=O)C(Br)c1ccccc1` (stereo not given), the outcome was inactive. The result for `CN1CCN(C2=Nc3cc(F)ccc3Cc3ccccc32)CC1` reads “inactive”; that for `COc1cc(N)c(Cl)cc1C(=O)NC1CCN(Cc2ccccc2)CC1`, “inactive”; that for `Oc1ccccc1F`, “inactive”. Next, `CN(C)CCOc1ccccc1Cc1ccccc1`: “inactive”; `COc1ccccc1N1CCN(CCCNc2cc(=O)n(C)c(=O)n2C)CC1`: “inactive”; `CCCC1CCC(=O)O1` (stereo not given): “inactive”.

As for `CC1(C)S[C@@H]2[C@H](NC(=O)C(C(=O)O)c3ccccc3)C(=O)N2[C@H]1C(=O)O` (stereo not given in full), the result was inactive. Regarding `CCOc1ccc(NC(N)=O)cc1`, the result was inactive.
